Screening results: PubChem BioAssay, National Center for Advancing Translational Sciences (NCATS)
gsp ag – activates gsp, the McCune-Albright syndrome mutation | 340,000 compounds, 0.13% hits | Potency, µM (series often up to 76.9 µM), inactives show top-dose activation (cAMP increase), most hits filed as activators | gsp mutant cells, cAMP HTRF, 30 min; active = well fitted activation curve with a large enough effect; inconclusive = small, poorly fitted or top-dose-only effect, or another doubt; inactive = no such curve, though single readings can be large or run the other way; cell line not stated here;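 note: phosphodiesterase inhibitor Ro 20-1724 added with compounds to block cAMP breakdown; nearly all actives have a fitted effect of over 60% in size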
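Cells in DMEM/10% FBS with G418 were pretreated with compounds in DMSO plus […] (300 uM stock) for 30 min at 37C. cAMP was measured by HTRF (cAMP-d2 plus anti-cAMP antibody-K) after 30 min at room temperature.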
gsp antag – antagonists of gsp mutant (McCune-Albright syndrome); 340,000 compounds, 0.4% hits; gsp-mutant cells, cAMP HTRF, 30 min; AID 624288; Potency, µM (top dose mostly 76.9 µM), for inactives: at the top dose activity change, negative = inhibition, actives largely listed as inhibitors; calls by dose curve; cell line not stated here;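 note: intracellular cAMP measured with PDE inhibitor Ro 20-1724 present during compound exposure; % is set by controls: 0 for no effect and ±100 for the full control effect; nearly all actives have a fitted effect of over 65% in size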
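HTRF cAMP read-out (cAMP-d2 plus anti-cAMP antibody-K in lysis buffer, 30 min RT). Before lysis, cells are exposed to compounds with […] for 30 min at 37C in DPBS containing Ca/Mg, BSA and Tween 20.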
ALOX12 inh – blocks human arachidonate 12S-lipoxygenase | P18054 | purified 12hLO, xylenol orange hydroperoxide absorbance | Potency, µM (top dose mostly 108 µM), without a hit: at the highest dose activity change, negative = inhibition, most hits filed as inhibitors | 580,000 compounds, 1.1% hits | AID 1671190; note: % is set by controls: 0 for no effect and ±100 for the full control effect
Target sequence (P18054 whole entry, looked up): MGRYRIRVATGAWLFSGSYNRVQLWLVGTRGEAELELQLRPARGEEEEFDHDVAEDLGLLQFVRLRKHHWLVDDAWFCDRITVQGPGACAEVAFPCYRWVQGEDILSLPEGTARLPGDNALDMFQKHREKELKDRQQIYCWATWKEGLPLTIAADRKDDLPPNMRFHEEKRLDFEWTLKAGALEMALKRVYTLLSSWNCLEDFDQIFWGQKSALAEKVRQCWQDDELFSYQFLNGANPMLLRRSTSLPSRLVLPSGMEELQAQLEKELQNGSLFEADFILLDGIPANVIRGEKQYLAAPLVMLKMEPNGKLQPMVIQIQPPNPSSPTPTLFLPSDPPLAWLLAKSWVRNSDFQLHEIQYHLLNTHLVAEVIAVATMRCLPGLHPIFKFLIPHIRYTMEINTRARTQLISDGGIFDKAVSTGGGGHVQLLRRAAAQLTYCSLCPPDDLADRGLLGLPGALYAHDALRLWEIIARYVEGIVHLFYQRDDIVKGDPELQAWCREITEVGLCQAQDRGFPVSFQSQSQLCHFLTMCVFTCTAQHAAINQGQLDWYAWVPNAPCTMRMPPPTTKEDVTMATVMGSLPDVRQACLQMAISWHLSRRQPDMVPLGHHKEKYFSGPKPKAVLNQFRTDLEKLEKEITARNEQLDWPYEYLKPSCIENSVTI
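Purified human 12hLO at 150 nM in 25 mM Hepes, 0.01% Triton X-100, pH 7.0, preincubated 15 min at room temperature with compound. Reaction started with 40 uM arachidonic acid, 30 min at room temperature. Hydroperoxide measured by Fe-xylenol orange, 573/405 nm absorbance ratio.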
Mito fusion act – inhibitors of mitochondrial division or activators of mitochondrial fusion. S. cerevisiae fusion-defective mutant growth rescue, CellTiterGlo 48 h. Potency, µM (doses to about 46.1 µM), inactives show top-dose growth rescue (activation), most hits filed as activators. 320,000 compounds, 0.23% hits. AID 485298; note: % of control where 0% means no effect; nearly all actives have a fitted effect of over 45% in size
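Growth-rescue viability read-out: after 48 h at the non-permissive 37C in glycerol/ethanol YPEG, yeast mitochondrial fusion mutants are measured by CellTiterGlo luminescence; compounds (23 nl pinned per well) restoring growth score as division inhibitors or fusion activators.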
FUS yeast rescue – rescues growth of FUS-expressing yeast; S. cerevisiae FUS-expressing, growth rescue, OD600, 24 h; Potency, µM (highest dose often 76.6 µM), hits mostly activators; 390,000 compounds, 0.24% hits;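 note: plate controls were DMSO vehicle for no effect and reference control for full effect; nearly all actives have a fitted effect of over 55% in size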
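S. cerevisiae expressing FUS from galactose induction served as the toxicity model. Growth after 24hr at 30C, read as absorbance at 600 nm, indicates suppression of toxicity; compounds dosed at several concentrations.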
Active calls of the source: *; i = inactive; ? = inconclusive; · = no result given; ! = not active in a repeat; [ ] = another dose, or the depositor's remark. Shown are actives, neighbours in structure and some others; about 1.6% of the full set was active somewhere. Unless noted, calls come from the whole dose curve; as a rule, active = well fitted curve in the direction sought with a large enough effect; inconclusive = small, poorly fitted or top-dose-only effect, or another doubt; inactive = no such curve, though single readings can be large; an effect the other way counts as inactive or inconclusive. Potency is the fitted concentration of half-maximal effect.

SMILES	gsp ag	gsp antag	ALOX12 inh	Mito fusion act	FUS yeast rescue
S=c1[nH]nc(-c2cc(-c3ccccc3)n[nH]2)n1/N=C/C=C/c1ccccc1	3.5%	-17.8%	?	3.3%	i
Cc1ccccc1NC(NC(=O)C(C)C)C(Cl)(Cl)Cl (configuration not stated)	·	·	2.3%	·	·
C=C(C)C(=O)Nc1cccc(C2=NOC3(C2)C[C@@H](C(N)=O)N(C(=O)c2ccc(Cl)cc2)C3)c1 (some centres not stated)	1.2%	-3.5%	·	0.8%	i
CCOc1ccccc1C(=O)N1CCc2[nH]nc(-c3ccc(F)c(F)c3)c2C1	·	·	37.7%	·	·
CCC(c1cccs1)N1C(=O)[C@H]2CN(S(=O)(=O)c3cccc(Cl)c3)C[C@H]2C1=O (some centres not stated)	·	·	31.6µM*	·	·
Cc1ccc(-c2nc3cnccn3c2NCCC(=O)NCc2ccco2)cc1	·	·	50.1µM*	·	·
CCCCN(CCC(=O)NCCc1ccccc1)C(=O)c1cc(C)oc1C	·	·	60.5%	·	·
COc1ccc(-c2cc(=O)[nH]c(=S)[nH]2)cc1	10µM*	0.4%	?	0.3%	i
Cc1ccc(C(=O)OCC(=O)Nc2sc3c(c2C#N)CCCCC3)cc1NC(=O)c1ccco1	-9.6%	-11.4%	0.0%	-1.4%	?
C=CCNC(=O)CN1CCN(c2ccnc3c(F)ccc(F)c23)CC1	·	·	-13.9%	·	·
O=C(C1CCN(S(=O)(=O)c2cccc3cccnc23)CC1)N1CCN(c2ccc(Cl)cc2)CC1	22.2%	?	5.6%	15.5%	28.2µM*
CN1CCC2(Cc3ccccc3CN(C(=O)c3cccc(Cl)c3)C2)C1 (configuration not stated)	·	·	8.3%[6.33 µM]	·	·
Cn1nnc(NC(=S)NC(=O)c2ccco2)n1	24.1%	6.2%	?	-2.6%	i
COc1ccc2c(C)c(CC(=O)NCc3cccc(Cl)c3)c(=O)oc2c1C	·	·	-0.2%	·	·
COc1cc(CNn2nnnc2N)cc(Br)c1OCc1c(Cl)cccc1Cl	-2.9%	39.8µM*	-0.3%	3.1%	i
CNC(=S)N/N=C(\C)c1ccc(Cl)c(Cl)c1	2.7%[15.4 µM]	-6.6%	39.8µM*	-9.3%	i
N#Cc1ccccc1OCC(=O)Nc1nc(-c2ccccn2)cs1	-0.2%	·	35.5µM*	·	i
COc1ccc(CN2CCNC(=O)C2CC(=O)NC2CCCCCC2)c(C)c1C (configuration not stated)	-30.4%	-13.3%	31.6µM*	0.6%	·
COC(=O)[C@]12C[C@H](CC(=O)NCc3cccc4ccccc34)C(=O)N(Cc3ccccc3)C1=C[C@H](C(C)C)O[C@@H]2C1CC1	·	·	-2.2%	·	·
CN1C(=O)Cc2cc(-c3csc(-c4ccc(F)cc4)n3)ccc21	·	·	-11.6%	·	·
CCOc1ccc(C(Nc2cccnc2)c2cc(Cl)c3cccnc3c2O)cc1 (configuration not stated)	-3.4%[15.4 µM]	4.3%	10µM*	29.4%	i
COc1ccccc1NC(=O)Nc1nc(CC(=O)N2CCN(c3ccccc3F)CC2)cs1	-29.0%[15.4 µM]	-13.7%	-61.7%	-1.3%	28.2µM*
O=C(CCC1CCCCC1)NNC(=O)NC12CC3CC(CC(C3)C1)C2	13.8%	-1.6%	0.2%	?	25.1µM*
COc1ccc(-n2cc(-c3ccccc3)[nH]c2=S)cc1	0.2%	-0.8%	?	11.4%	·
CC(C)NC(=O)c1cnn(-c2ccccc2F)c1-n1cccc1	·	·	0.2%	·	·
SMILES	gsp ag	gsp antag	ALOX12 inh	Mito fusion act	FUS yeast rescue
COc1ccc(/C=C2\SC(=S)N(C(Cc3ccccc3)C(=O)O)C2=O)cc1 (configuration not stated)	3.6%[15.4 µM]	?	17.8µM*	5.5%	?
CCOC(=O)C1=C(C)N=c2s/c(=C\c3ccc(OCC(=O)O)cc3)c(=O)n2C1c1ccc(Cl)cc1 (configuration not stated)	-26.8%	?	?	-3.5%	?
CCSc1oc(-c2ccccc2)nc1S(=O)(=O)c1ccc(F)cc1	·	·	10µM*	·	·
COC(=O)c1ccc(COc2ccccc2/C=N/Nc2cccc(C(=O)O)c2)cc1	-3.2%	-26.5%	?	-1.7%	i
COCCNc1nc(-c2ccc(N3CCCC3=O)cc2)cs1	·	·	11.2µM*	·	·
COc1cccc(CN(C)c2nc3ccccc3nc2NS(=O)(=O)c2ccccc2)c1	·	·	15.6%	·	·
CCCN(CC(=O)Nc1ccccc1OC)C(=O)c1cc(-c2ccccc2)nn1-c1ccccc1	-5.3%	?	44.7µM*	20.6%	?
CC(=O)N(C)/C=C1\Sc2ccccc2C1=O	-9.9%	4.4%	35.5µM*	2.7%	i
COc1cc2[nH]c(=S)nc(NCCc3ccc(S(N)(=O)=O)cc3)c2cc1OC	12.6µM*	-2.7%	-15.0%	2.2%	i
CC(C)NC(=O)CNC(=O)c1cc2cc(F)ccc2[nH]1	·	·	-0.2%	·	·
